# Laboratory results from PubChem BioAssay (EPA / NIEHS).
# The source made the active and inactive calls. Rule for the calls: active = hit-call score of the fitted dose curve at least 0.9, where 1 is the maximum; inactive = score below 0.9.
# Assays:
# [1] = ATG_CRE_CIS: Attagene CIS-FACTORIAL HepG2 Assay for human cAMP Responsive Element (CRE) binding protein 3 (AID 2282926); settings: HepG2 CRE cis-reporter, Attagene multiplexed mRNA; actives raise or lower the signal
# Method in brief: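 Endogenous transcription factor activity read via CRE-regulated reporter transcripts in transfected HepG2 cells. After 24 h exposure, RNA was reverse-transcribed, amplified, fluorescently labelled and sized by capillary electrophoresis; gain or loss fitted against DMSO.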
# [2] = biological target: CCAAT/enhancer-binding protein beta (Homo sapiens) (UniProt P17676); experiment: ATG_C_EBP_CIS: Attagene CIS-FACTORIAL HepG2 Assay for human CCAAT/Enhancer Binding Protein (C/EBP) beta (AID 2282927); settings: HepG2 Attagene cis-factorial transcription factor reporter; actives raise or lower the signal
# Method in brief: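 RT-PCR/capillary electrophoresis fluorescence of reporter mRNA, 24 h post-dose, in HepG2 cells carrying transfected cis-promoter reporter units. Bidirectional curve fitting against DMSO baseline captures gain or loss of signal.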
# [3] = ATG_CMV_CIS: Attagene CIS-FACTORIAL HepG2 Assay for human CMV (Internal Marker) (AID 2282928); settings: HepG2 CMV promoter reporter, transcription factor profiling; actives raise or lower the signal;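 note: endpoint acts as a background internal control marker rather than a target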
# Method in brief: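 Reporter transcripts from transfected HepG2 cells are isolated after 24 h of chemical dosing, reverse-transcribed and amplified. Fragments labeled with 6-FAM are cut with HpaI and quantified by capillary electrophoresis; DMSO defines baseline.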
# [4] = ATG_DR4_LXR_CIS: Attagene CIS-FACTORIAL HepG2 Assay for human Liver X Receptor (LXR), DR4 submotif (AID 2282929); settings: HepG2 Attagene DR4 cis-reporter, mRNA transcription; actives raise or lower the signal
# Method in brief: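 Cells were transfected with multiple reporter transcription units, exposed to chemicals for 24 hours, then lysed for RNA. Reporter mRNA induction was measured by RT-PCR with capillary electrophoresis detection and fitted in both directions relative to DMSO.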
# [5] = biological target: Aryl hydrocarbon receptor (Homo sapiens) (UniProt P35869); experiment: ATG_Ahr_CIS: Attagene CIS-FACTORIAL HepG2 Assay for human Aryl Hydrocarbon Receptor (Ahr) (AID 2282930); settings: HepG2 AhR cis-factorial reporter transcription; actives raise or lower the signal
# Method in brief: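 HepG2 cells transiently transfected with cis-element-driven multiplexed reporter transcription units; endogenous transcription factor activity measured as reporter mRNA 24 h after dosing. RT-PCR, 6-FAM labelling, HpaI digestion, capillary electrophoresis; bidirectional fitting versus DMSO baseline.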
# [6] = ATG_AP_1_CIS: Attagene CIS-FACTORIAL HepG2 Assay for human Activator Protein 1 (AP-1) (AID 2282931); settings: HepG2 Attagene cis-factorial AP-1 reporter mRNA; actives raise or lower the signal
# Method in brief: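 Endogenous transcription-factor activity in human HepG2 liver cells is read through a cis-promoter reporter transcript, sampled 24 h after dosing. Detection uses RT-PCR with capillary electrophoresis; values come from bidirectional fitting relative to DMSO.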
# [7] = ATG_AP_2_CIS: Attagene CIS-FACTORIAL HepG2 Assay for human Activator Protein 2 (AP-2) (AID 2282932); settings: HepG2 AP-2 cis-reporter, Attagene transcription factor profiling; actives raise or lower the signal
# Method in brief: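 Assay in transfected HepG2 with promoter-regulated reporters, 24 h incubation after dosing. Signal is reporter mRNA fluorescence (RT-PCR, capillary electrophoresis), analysed for both increases and decreases relative to DMSO controls.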
# [8] = ATG_BRE_CIS: Attagene CIS-FACTORIAL HepG2 Assay for human Bone Morphogenetic Protein (BMP) Response Element (BRE) (AID 2282933); settings: HepG2 BMP response element reporter, Attagene transcription factor profiling; actives raise or lower the signal
# Method in brief: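 Transient MRTU transfection of human HepG2 liver cells; 24 h compound treatment; total RNA isolated, reverse-transcribed, PCR-amplified, 6-FAM labelled, HpaI-cut, capillary electrophoresis. DMSO = negative control/baseline, bidirectional fit.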
# [9] = biological target: Retinoic acid receptor alpha (Homo sapiens) (UniProt P10276); experiment: ATG_DR5_RAR_CIS: Attagene CIS-FACTORIAL HepG2 Assay for human Retinoic Acid Receptor Alpha (RARE), DR5 submotif (AID 2282934); settings: HepG2 Attagene cis-factorial RARE DR5 reporter, mRNA; actives raise or lower the signal;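 for AC50: reporter responds to endogenous RAR alpha beta and gamma in HepG2 not RARA alone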
# Method in brief: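 HepG2 cells transiently transfected with multiplexed reporter units under cis (DR5 RARE) promoters, so endogenous transcription factor activity is measured. After 24 h compound exposure, reporter mRNA is quantified by RT-PCR with fluorescent labelling and capillary electrophoresis; bidirectional fitting versus DMSO.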
# [10] = biological target: Transcription factor E2F1 (Homo sapiens) (UniProt Q01094); experiment: ATG_E2F_CIS: Attagene CIS-FACTORIAL HepG2 Assay for human E2F Transcription Factor 1 (AID 2282935); settings: HepG2 Attagene cis-reporter, E2F reporter RNA transcripts; actives raise or lower the signal
# Method in brief: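 In this cis-factorial format, endogenous factor activity drives transfected reporters in HepG2; transcripts collected at 24 h are quantified by fluorescence after RT-PCR and capillary separation.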
# Retinoic acid receptor alpha (Homo sapiens), sequence (P10276 whole entry, looked up): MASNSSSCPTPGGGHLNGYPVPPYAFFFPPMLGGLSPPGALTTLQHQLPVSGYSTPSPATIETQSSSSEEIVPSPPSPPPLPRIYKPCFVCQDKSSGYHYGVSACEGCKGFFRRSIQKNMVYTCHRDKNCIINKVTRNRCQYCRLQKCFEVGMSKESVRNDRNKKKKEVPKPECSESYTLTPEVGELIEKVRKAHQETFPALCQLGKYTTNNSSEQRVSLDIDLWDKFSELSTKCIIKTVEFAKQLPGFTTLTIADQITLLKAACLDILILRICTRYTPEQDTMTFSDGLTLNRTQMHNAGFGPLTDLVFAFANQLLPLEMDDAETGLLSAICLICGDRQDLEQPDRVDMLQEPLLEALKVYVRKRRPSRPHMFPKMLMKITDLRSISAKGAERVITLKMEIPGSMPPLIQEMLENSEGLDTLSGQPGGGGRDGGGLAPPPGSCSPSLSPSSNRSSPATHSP
# Transcription factor E2F1 (Homo sapiens), sequence (Q01094 whole entry, looked up): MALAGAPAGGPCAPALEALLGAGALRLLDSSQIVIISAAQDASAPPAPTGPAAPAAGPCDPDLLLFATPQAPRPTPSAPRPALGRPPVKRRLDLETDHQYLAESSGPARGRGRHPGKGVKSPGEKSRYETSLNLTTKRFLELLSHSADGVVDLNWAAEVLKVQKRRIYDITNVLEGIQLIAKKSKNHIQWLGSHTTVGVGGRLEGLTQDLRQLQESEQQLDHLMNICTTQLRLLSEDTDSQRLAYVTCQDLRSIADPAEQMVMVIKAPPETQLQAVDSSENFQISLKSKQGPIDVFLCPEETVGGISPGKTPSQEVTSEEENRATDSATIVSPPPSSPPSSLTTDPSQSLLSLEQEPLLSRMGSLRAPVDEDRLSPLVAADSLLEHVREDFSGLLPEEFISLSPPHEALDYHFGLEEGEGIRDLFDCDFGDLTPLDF
# CCAAT/enhancer-binding protein beta (Homo sapiens), sequence (P17676 whole entry, looked up): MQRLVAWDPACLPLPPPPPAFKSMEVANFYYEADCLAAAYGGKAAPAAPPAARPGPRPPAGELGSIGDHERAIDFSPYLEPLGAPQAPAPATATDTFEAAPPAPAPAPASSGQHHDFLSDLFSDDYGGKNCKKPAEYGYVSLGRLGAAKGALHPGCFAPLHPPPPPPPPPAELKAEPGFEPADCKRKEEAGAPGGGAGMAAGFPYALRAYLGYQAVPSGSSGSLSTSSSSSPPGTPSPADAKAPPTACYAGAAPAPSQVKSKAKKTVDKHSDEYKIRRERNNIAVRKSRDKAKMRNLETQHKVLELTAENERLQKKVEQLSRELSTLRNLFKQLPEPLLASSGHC
# Aryl hydrocarbon receptor (Homo sapiens), sequence (P35869 whole entry, looked up): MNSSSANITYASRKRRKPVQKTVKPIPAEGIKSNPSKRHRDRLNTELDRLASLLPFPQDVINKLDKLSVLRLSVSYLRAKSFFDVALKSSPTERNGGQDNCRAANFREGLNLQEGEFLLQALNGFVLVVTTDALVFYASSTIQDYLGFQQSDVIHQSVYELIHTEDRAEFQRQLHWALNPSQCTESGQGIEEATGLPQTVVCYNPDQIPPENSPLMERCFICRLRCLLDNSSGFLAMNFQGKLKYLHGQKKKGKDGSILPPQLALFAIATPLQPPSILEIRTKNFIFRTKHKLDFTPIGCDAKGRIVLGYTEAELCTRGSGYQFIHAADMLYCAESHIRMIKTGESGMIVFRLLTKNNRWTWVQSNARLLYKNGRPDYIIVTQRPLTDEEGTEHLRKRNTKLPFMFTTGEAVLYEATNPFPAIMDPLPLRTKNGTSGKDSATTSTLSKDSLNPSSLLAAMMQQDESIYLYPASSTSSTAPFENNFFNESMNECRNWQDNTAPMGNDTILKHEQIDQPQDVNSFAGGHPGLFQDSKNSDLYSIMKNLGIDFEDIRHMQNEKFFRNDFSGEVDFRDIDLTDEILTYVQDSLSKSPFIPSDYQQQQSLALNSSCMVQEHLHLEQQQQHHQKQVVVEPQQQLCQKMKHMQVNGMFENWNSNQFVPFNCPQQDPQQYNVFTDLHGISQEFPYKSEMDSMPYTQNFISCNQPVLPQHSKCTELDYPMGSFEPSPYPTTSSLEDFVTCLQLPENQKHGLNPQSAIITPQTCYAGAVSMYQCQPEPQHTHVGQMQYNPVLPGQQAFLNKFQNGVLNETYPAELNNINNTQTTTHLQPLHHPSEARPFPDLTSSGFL
SMILES,AC50 [1],AC50 [2],outcome [3],AC50 [4],AC50 [5],outcome [6],outcome [7],AC50 [8],AC50 [9],outcome [10],outcome [1],outcome [2],outcome [4],outcome [8],outcome [9],outcome [5],AC50 [3],AC50 [7]
CN(C)c1ccc(C(=N)c2ccc(N(C)C)cc2)cc1,0.399 µM (active),0.871 µM (active),inactive,0.056 µM (active),0.334 µM (active),inactive,inactive,7.22 µM (active),7.38 µM (active),inactive,,,,,,,,
COc1ccc2nc(N)sc2c1,,,inactive,,3.17 µM (active),inactive,inactive,,,inactive,inactive,inactive,inactive,inactive,inactive,,,
O=c1n(CCO)c(=O)n(CCO)c(=O)n1CCO,,,inactive,,,inactive,inactive,,,inactive,inactive,inactive,inactive,inactive,inactive,inactive,,
CC(C)(C)C1CCCCC1=O (stereo not given),,,inactive,,,inactive,inactive,,,inactive,inactive,inactive,inactive,inactive,inactive,inactive,,
CC(CC=O)CCCC(C)(C)O (stereo not given),,,inactive,,,inactive,inactive,,,inactive,inactive,inactive,inactive,inactive,inactive,inactive,,
OCCNCc1ccccc1,,,inactive,,,inactive,inactive,,,inactive,inactive,inactive,inactive,inactive,inactive,inactive,,
O=C1c2ccccc2C(=O)C1c1nc2ccccc2c(Br)c1O,,,inactive,,0.388 µM (active),inactive,inactive,100 µM (active),,inactive,inactive,inactive,inactive,,inactive,,,
COc1cc(C)ccc1C(C)C,,,inactive,,,inactive,inactive,,,inactive,inactive,inactive,inactive,inactive,inactive,inactive,,
c1ccc(-c2ccccn2)nc1,,,inactive,,,inactive,inactive,,,inactive,inactive,inactive,inactive,inactive,inactive,inactive,,
C=COCCCC,,,inactive,,,inactive,inactive,,,inactive,inactive,inactive,inactive,inactive,inactive,inactive,,
CC(C)=CCC[C@H](C)CCO,,,inactive,,,inactive,inactive,,,inactive,inactive,inactive,inactive,inactive,inactive,inactive,,
O=Nc1ccc(O)cc1,,,inactive,,,inactive,inactive,,,inactive,inactive,inactive,inactive,inactive,inactive,inactive,,
COCCOCCOCCOCCOC,,,inactive,,,inactive,inactive,,,inactive,inactive,inactive,inactive,inactive,inactive,inactive,,
CC(C)(C)c1n[nH]c(=O)n(N)c1=O,,,inactive,,,inactive,inactive,,,inactive,inactive,inactive,inactive,inactive,inactive,inactive,,
O=C1CCCN1CCO,,,inactive,,,inactive,inactive,,,inactive,inactive,inactive,inactive,inactive,inactive,inactive,,
O=S1(=O)OC(c2ccc(O)cc2)(c2ccc(O)cc2)c2ccccc21,,,inactive,,34.9 µM (active),inactive,inactive,,,inactive,inactive,inactive,inactive,inactive,inactive,,,
COC=O,,,inactive,,,inactive,inactive,,,inactive,inactive,inactive,inactive,inactive,inactive,inactive,,
NC(CO)(CO)CO,,,inactive,,,inactive,inactive,,,inactive,inactive,inactive,inactive,inactive,inactive,inactive,,
CC(=O)OC1C2(C)CCC(C2)C1(C)C (stereo not given),,,inactive,,,inactive,inactive,,,inactive,inactive,inactive,inactive,inactive,inactive,inactive,,
Cn1c(=O)[nH]c2ncn(C)c2c1=O,,,inactive,,,inactive,inactive,,,inactive,inactive,inactive,inactive,inactive,inactive,inactive,,
OC1CCCCCCCCCCC1,,,,40.5 µM (active),,inactive,inactive,,,inactive,inactive,inactive,,inactive,inactive,inactive,75.4 µM (active),
c1cc(N(CC2CO2)CC2CO2)ccc1OCC1CO1 (stereo not given),12.6 µM (active),,,6.98 µM (active),,inactive,,,83.1 µM (active),inactive,,inactive,,inactive,,inactive,91.5 µM (active),25.8 µM (active)
COc1ccc(-c2coc3cc(O)ccc3c2=O)cc1,,,inactive,,20 µM (active),inactive,inactive,,,inactive,inactive,inactive,inactive,inactive,inactive,,,
